From paper PMC7862700, “An all-to-all approach to the identification of sequence-specific readers for epigenetic DNA modifications on cytosine” come the findings set out here.

Common to all, as to assay: DAPPL (digital affinity profiling via proximity ligation, sequencing); 10 mM Tris-HCl pH 7.5, 50 mM NaCl, 1 mM DTT, 4% glycerol, room temperature, 30 min; GST-TFs on glutathione beads, 16-mer random dsDNA library, 0.1% formaldehyde crosslink after washing; high values mean tight binding
Conditions in all cases: protein: recombinant; tags: N-terminal GST; dsDNA, one strand shown

Assay [1] has as its target T1, ELK1 (Homo sapiens, UniProt P19419 1-428).
T1 sequence: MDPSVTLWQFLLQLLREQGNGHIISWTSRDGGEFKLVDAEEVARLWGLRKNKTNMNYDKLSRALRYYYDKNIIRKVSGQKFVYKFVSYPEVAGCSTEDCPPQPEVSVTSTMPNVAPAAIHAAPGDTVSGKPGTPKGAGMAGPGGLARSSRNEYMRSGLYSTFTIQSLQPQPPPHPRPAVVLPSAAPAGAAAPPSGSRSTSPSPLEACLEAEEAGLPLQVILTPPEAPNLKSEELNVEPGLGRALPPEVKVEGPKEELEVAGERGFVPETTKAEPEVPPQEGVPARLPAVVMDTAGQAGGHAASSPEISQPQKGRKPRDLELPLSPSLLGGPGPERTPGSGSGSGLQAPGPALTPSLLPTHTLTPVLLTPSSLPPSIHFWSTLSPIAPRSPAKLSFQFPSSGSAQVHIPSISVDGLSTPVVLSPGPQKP
Put shortly:
(§1)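 Each value of binding signal is a hexamer's read frequency for a factor divided by the same hexamer's frequency in the tag-only sample. Barcoded, bead-captured GST fusions of human transcription factors made in yeast were pooled with that sample and incubated with 200 nmole of a random double-stranded 16-mer DNA library in Tris/NaCl/DTT/glycerol buffer at room temperature for 30 min. Washing, 0.1% formaldehyde crosslinking, proximity ligation, PCR and Illumina NextSeq500 sequencing followed.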

Assay [2] has as its target T2, GABPA (Homo sapiens, UniProt Q06546 1-454).
T2 sequence: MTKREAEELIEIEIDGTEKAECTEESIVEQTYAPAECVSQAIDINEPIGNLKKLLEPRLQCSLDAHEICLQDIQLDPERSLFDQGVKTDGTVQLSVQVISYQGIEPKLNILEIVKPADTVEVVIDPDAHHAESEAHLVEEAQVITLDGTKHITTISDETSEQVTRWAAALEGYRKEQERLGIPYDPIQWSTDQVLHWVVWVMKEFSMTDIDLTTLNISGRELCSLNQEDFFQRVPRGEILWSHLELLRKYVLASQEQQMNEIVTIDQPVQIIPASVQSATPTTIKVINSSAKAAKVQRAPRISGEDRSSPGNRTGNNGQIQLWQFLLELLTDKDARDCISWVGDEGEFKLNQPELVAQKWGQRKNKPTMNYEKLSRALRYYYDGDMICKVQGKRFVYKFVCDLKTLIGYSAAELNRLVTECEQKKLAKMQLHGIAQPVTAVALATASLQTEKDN
Summed up:
as §1

Assay [3] has as its target T3, ERG (Homo sapiens, UniProt P11308 1-479).
T3 sequence: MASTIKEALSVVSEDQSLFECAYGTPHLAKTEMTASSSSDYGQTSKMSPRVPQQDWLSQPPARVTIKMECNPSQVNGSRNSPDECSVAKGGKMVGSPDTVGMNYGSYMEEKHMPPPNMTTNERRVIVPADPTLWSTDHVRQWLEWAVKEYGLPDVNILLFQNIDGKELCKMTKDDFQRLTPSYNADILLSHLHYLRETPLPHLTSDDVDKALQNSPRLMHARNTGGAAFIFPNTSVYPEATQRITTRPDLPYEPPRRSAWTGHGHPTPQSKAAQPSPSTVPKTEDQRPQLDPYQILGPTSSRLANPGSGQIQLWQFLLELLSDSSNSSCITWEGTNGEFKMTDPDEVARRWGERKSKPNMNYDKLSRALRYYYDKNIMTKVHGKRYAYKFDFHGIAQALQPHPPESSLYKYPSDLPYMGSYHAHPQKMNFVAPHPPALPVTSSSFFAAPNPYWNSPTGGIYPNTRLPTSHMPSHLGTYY
Summed up:
as §1

In assay [4] the target is SPIB (Homo sapiens, UniProt Q01892 1-262). Put shortly: as §1
SPIB, sequence (Q01892 whole entry): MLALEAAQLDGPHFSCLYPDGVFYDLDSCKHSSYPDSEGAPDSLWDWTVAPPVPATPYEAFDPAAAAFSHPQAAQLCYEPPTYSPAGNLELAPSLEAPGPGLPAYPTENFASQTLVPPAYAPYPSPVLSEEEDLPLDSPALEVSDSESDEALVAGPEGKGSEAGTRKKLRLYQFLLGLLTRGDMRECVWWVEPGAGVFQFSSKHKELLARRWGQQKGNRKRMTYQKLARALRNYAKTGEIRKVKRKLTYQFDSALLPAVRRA
Assay [5] has as its target T4, SPIC (Homo sapiens, UniProt Q8N5J4 1-248).
T4 sequence: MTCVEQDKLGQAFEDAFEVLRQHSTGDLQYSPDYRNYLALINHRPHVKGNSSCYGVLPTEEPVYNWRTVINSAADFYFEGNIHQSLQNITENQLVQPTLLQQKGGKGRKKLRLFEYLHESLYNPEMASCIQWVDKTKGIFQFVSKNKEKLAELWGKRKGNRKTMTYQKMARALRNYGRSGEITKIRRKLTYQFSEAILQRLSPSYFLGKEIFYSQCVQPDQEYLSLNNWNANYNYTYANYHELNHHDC
Put shortly:
as §1

In assay [6] the target is ELF4 (Homo sapiens, UniProt Q99607 1-663). Put shortly: as §1
ELF4, sequence (Q99607 whole entry): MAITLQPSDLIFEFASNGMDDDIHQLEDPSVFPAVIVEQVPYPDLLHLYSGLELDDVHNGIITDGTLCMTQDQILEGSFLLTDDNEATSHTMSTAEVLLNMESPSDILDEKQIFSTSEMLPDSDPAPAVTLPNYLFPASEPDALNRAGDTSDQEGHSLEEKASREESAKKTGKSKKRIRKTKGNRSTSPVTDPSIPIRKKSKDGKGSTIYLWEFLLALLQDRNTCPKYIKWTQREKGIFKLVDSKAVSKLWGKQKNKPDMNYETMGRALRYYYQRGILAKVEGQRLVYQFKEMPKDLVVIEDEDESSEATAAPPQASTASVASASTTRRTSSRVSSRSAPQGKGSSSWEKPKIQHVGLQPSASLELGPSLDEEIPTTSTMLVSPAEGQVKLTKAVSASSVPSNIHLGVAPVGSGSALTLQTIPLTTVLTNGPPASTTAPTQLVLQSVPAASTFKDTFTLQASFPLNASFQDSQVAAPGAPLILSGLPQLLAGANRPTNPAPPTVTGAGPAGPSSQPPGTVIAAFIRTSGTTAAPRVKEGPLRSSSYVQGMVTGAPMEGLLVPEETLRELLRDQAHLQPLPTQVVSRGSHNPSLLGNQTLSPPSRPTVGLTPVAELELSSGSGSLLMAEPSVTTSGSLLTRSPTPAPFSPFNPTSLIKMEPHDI
Assay [7] addresses T5, ELK4 (Homo sapiens, UniProt P28324-2 1-405).
T5 sequence: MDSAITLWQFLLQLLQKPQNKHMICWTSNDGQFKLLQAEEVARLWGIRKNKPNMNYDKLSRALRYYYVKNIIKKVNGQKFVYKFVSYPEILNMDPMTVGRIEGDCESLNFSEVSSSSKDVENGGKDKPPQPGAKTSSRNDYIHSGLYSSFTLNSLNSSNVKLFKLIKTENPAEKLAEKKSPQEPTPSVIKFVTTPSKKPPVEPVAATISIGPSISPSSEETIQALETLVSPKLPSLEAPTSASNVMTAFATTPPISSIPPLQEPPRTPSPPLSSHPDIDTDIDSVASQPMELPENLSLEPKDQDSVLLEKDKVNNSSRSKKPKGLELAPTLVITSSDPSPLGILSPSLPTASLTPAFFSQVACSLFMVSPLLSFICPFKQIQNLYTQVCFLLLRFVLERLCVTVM
Put shortly: as §1

The target of assay [8] is T6, ELF3 (Homo sapiens, UniProt P78545 1-371).
T6 sequence: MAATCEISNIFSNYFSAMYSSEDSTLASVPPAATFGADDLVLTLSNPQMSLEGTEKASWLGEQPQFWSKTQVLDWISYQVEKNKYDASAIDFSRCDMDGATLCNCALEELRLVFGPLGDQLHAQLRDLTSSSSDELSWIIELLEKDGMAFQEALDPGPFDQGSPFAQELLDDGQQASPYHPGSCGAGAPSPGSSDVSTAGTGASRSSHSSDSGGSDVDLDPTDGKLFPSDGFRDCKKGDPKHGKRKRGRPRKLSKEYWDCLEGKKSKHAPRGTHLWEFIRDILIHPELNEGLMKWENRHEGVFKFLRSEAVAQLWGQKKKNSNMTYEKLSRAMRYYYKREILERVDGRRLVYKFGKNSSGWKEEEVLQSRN
Summed up: as §1

Assay [9] deals with ETV1 (Homo sapiens, UniProt P50549 1-477). Summed up: as §1
ETV1, sequence (P50549 whole entry): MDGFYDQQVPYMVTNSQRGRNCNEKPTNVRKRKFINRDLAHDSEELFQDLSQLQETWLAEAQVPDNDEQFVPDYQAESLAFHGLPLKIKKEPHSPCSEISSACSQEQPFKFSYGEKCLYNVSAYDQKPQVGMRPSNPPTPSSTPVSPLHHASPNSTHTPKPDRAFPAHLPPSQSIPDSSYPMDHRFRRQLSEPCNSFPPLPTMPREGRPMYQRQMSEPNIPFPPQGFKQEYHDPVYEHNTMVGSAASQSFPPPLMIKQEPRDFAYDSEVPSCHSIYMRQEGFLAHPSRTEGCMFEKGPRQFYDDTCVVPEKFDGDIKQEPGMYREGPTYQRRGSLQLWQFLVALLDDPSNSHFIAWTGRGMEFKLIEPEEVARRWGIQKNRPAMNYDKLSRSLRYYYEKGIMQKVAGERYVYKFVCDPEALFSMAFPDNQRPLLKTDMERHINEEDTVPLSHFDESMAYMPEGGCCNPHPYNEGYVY
Assay [10] deals with T7, ERF (Homo sapiens, UniProt P50548 1-548).
T7 sequence: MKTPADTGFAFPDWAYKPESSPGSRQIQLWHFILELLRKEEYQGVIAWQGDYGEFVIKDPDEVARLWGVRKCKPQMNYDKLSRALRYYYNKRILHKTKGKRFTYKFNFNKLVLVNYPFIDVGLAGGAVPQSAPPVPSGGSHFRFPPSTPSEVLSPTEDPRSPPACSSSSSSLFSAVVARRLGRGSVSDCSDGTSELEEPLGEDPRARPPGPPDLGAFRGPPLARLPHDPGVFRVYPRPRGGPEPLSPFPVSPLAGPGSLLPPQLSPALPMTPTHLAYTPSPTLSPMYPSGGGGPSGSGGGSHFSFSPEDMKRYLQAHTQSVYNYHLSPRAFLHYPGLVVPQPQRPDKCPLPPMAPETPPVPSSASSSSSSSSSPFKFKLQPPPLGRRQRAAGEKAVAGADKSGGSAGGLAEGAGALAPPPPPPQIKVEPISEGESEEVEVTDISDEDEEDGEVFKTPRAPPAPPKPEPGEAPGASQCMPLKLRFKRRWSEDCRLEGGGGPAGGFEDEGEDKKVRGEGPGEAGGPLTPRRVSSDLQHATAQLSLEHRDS
Put shortly: as §1

In assay [11] the target is T8, ETV3L (Homo sapiens, UniProt Q6ZN32 1-361).
T8 sequence: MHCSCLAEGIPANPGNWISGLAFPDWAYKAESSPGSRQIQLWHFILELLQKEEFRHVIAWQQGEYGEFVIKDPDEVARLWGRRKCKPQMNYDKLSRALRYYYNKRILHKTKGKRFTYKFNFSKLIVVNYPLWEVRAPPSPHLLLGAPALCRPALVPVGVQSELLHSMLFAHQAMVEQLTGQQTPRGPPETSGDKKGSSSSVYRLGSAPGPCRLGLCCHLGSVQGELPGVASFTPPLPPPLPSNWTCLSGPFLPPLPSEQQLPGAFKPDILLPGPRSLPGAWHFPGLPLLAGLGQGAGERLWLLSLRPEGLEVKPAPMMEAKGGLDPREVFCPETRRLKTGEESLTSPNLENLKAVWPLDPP
Put shortly:
as §1

Assay [12] addresses T9, ETS2 (Homo sapiens, UniProt P15036 1-469).
T9 sequence: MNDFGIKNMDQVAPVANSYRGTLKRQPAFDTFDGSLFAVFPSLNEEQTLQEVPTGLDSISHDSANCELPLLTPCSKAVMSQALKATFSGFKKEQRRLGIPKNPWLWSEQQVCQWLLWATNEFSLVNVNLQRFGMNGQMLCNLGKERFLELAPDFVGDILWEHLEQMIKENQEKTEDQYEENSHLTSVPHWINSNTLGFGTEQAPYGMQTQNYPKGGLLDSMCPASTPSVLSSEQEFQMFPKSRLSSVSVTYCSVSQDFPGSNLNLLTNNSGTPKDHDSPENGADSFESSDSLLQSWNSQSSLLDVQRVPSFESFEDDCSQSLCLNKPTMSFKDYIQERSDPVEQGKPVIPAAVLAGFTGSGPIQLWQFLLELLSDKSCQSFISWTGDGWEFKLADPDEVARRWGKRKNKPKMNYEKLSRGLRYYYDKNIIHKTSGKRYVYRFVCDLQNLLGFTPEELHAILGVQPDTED
Put shortly:
as §1

Assay [13] addresses T10, SPDEF (Homo sapiens, UniProt O95238 1-335).
T10 sequence: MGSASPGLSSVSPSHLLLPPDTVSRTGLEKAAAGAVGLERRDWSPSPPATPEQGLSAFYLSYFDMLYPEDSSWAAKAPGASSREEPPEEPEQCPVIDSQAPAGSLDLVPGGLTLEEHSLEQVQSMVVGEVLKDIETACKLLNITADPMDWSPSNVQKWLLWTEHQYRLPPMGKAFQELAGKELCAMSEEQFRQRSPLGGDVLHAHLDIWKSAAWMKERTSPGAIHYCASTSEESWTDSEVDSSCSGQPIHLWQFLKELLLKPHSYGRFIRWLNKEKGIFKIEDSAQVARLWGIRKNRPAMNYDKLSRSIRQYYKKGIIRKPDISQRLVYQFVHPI
Summed up: as §1

The target in assay [14] is T11, ETV3 (Homo sapiens, UniProt P41162-2 1-143).
T11 sequence: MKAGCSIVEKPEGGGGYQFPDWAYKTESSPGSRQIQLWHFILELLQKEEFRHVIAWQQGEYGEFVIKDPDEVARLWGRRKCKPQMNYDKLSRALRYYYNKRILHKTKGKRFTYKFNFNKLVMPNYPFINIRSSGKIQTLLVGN
Summed up:
as §1

The target in assay [15] is ETV6 (Homo sapiens, UniProt P41212 1-452). Put shortly: as §1
ETV6, sequence (P41212 whole entry): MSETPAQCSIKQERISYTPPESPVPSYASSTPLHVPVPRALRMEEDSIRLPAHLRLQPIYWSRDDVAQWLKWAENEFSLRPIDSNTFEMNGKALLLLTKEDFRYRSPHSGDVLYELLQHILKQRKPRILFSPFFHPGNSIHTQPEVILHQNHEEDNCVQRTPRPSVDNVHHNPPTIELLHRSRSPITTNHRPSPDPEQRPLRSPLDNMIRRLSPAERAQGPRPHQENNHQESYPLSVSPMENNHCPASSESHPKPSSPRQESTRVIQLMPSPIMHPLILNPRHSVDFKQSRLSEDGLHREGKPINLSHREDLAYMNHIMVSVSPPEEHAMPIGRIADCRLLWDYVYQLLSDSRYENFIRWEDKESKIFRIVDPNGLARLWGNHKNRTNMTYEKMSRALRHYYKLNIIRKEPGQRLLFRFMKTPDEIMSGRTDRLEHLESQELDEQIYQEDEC

For TGGATA, the binding signal is 1.05 fold enrichment (6-mer frequency, TF over GST control) in [1]; 1.1 fold enrichment (6-mer frequency, TF over GST control) in assay [2]; 1.08 fold enrichment (6-mer frequency, TF over GST control) in assay [3]; 1.12 fold enrichment (6-mer frequency, TF over GST control) in assay [4]; 1.04 fold enrichment (6-mer frequency, TF over GST control) in [5]; 1.05 fold enrichment (6-mer frequency, TF over GST control) in assay [6]. The binding signal in assay [7] is 1.07 fold enrichment (6-mer frequency, TF over GST control); in assay [8], 1.16 fold enrichment (6-mer frequency, TF over GST control); in assay [9], 1.09 fold enrichment (6-mer frequency, TF over GST control); in [10] it was 1 fold enrichment (6-mer frequency, TF over GST control); in assay [11], 1.04 fold enrichment (6-mer frequency, TF over GST control); in assay [12] it was 1.06 fold enrichment (6-mer frequency, TF over GST control). Moreover, the binding signal in [13] was 1.06 fold enrichment (6-mer frequency, TF over GST control); in [14], 1.06 fold enrichment (6-mer frequency, TF over GST control); in assay [15], 1 fold enrichment (6-mer frequency, TF over GST control).
